We go through 16 compounds from ChEMBL document CHEMBL1157539, “Thousands of chemical starting points for antimalarial lead identification” (Nature, 2010).

This test deals with Plasmodium falciparum. Kind of test: GSK_TCMDC: Inhibition of Plasmodium falciparum Dd2 in whole red blood cells, using parasite LDH activity as an index of growth. Test compounds present at 2uM. It is filed as functional.
Regarding `CC(C)(C)Oc1ccc(NC(=O)c2ccccc2O)cc1`, the Inhibition came to 67%.

As for `Cc1cccc(C(=O)NC(NC(=S)Nc2ccc([N+](=O)[O-])cc2)C(Cl)(Cl)Cl)c1` (stereo unspecified), the Inhibition is reported as 66%. As for `N=C(N)NC(=O)Nc1cc(Cl)c(F)c(Cl)c1`, the Inhibition was 64%. Regarding `COc1ccc(-c2cc3nc4c(c(NCCCn5ccnc5)n3n2)CCCC4)cc1`, the Inhibition was 74%.

Consider `CC(=NNC(=N)N)c1ccc2c(ccc3ccccc32)c1.Cl`, for which the Inhibition was 15%.

In turn, `CCCN1CCC=C(c2cccc(Nc3nccc(Nc4cc(OC)ccc4C)n3)c2)C1.Cl` yielded an Inhibition of 35%. Compound `Nc1nc(N)c2c(Cc3ccc(Br)cc3)cccc2n1` gave an Inhibition of 20%.

The compound `CCC(C)NS(=O)(=O)c1ccc2nc(Nc3ccc(C)c(Cl)c3)n([C@H](C)C(C)(C)C)c2c1` (stereo partly specified) came in with an Inhibition of 100%. Consider `CCOc1ccc(C(C)NC(=O)Nc2ccccc2)cc1OCC` (stereo unspecified), for which the Inhibition is recorded as 95%. The compound `COc1ccccc1C1CC(c2ccc(C)cc2)=NN1C(=O)c1ccccc1` (stereo unspecified) returned an Inhibition of 45%. As to `CC(C)(CNC(=O)[C@@H]1CCCCN1)c1nc(-c2ccc(Cl)c(O)c2)c(-c2ccncc2)[nH]1.Cl`, the Inhibition is listed as 96%. As to `O=C(/C=C/c1ccc([N+](=O)[O-])cc1)N1CCC(NS(=O)(=O)c2ccc(Br)cc2)CC1`, the Inhibition was 5%. The figure for `COc1cc2c(cc1COc1ccccc1)CCN1Cc3cc(OC)c(OC)cc3CC21` (stereo unspecified) is 84%; for `O=C(/C=C/c1ccc(Cl)c(Cl)c1)NCCCCCN1CCCN(C(=O)Nc2ccc(Cl)c(Cl)c2)CC1` it is 2%; for `COc1cc(Cc2cnc(N)nc2N)cc(OCCCCCC(N)=O)c1OC` it is 0%.

As to `N#Cc1ccc2c(c1)CCN(CCCn1c(-c3ccc4ccccc4c3)nc3ccncc31)CC2`, the Inhibition turned out to be 97%.
